{"source": "PubChem BioAssay AID651821", "about": "(The Scripps Research Institute Molecular Screening Center, 2012)", "note": "The campaign covered roughly 370,000 compounds. About 4,700 (1.3%) were called active. This is one part of a sample in which actives are shown more often than they occur.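 The calls were made as follows: active = inhibition above the plate cutoff, the mean of all test compounds on that plate plus 3 SD (cut at about 35% in these data); inactive = the rest.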", "data": [{"assay": "small molecules binding CAG repeat RNA – biochemical, fluorescence, primary screen (AID 651821);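 also: 0% = DMSO alone and 100% = 100 µM mitoxantrone as full dye displacement; higher means more dye released from RNA so lower well fluorescence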", "conditions": "r(CAG) RNA repeat, TO-PRO-1 dye displacement fluorescence; at 3 µM; hits give high values", "values": [{"molecule": "COc1ccc(N2C(=O)/C(=C/c3ccco3)C(=O)NC2=S)cc1", "inhibition": "67.3% (active)"}, {"molecule": "Cc1ccsc1C(=O)C1CCCN(Cc2ccc(O)cc2)C1", "note": "(stereo not given)", "inhibition": "-1.2% (inactive)"}, {"molecule": "CS(=O)(=O)N1CCC2CCNC2C1", "note": "(stereo not given)", "inhibition": "0.17% (inactive)"}, {"molecule": "Cc1cc(N2CCNC[C@@H]2C)ccc1N1CC[C@H](O)C1", "inhibition": "3.47% (inactive)"}, {"molecule": "O=c1[nH]c(=O)n(Cc2ccccc2)c(O)c1/C=N/Nc1c(F)c(F)c(F)c(F)c1F", "inhibition": "0.55% (inactive)"}, {"molecule": "Cc1cc(=O)oc2c(C)c(OCC(=O)N3CCN(Cc4ccc5c(c4)OCO5)CC3)ccc12", "inhibition": "-1.14% (inactive)"}, {"molecule": "COP(=O)(Sc1ccccc1)C(Cc1ccccc1)NC(=O)OCc1ccccc1", "note": "(stereo not given)", "inhibition": "-1.61% (inactive)"}, {"molecule": "O=S(=O)(c1ccccc1)N1CCC2CCNC2C1", "note": "(stereo not given)", "inhibition": "1.15% (inactive)"}, {"molecule": "CCCCn1c(O)c(C(CC)=NCc2ccco2)c(=O)[nH]c1=O", "inhibition": "-0.86% (inactive)"}, {"molecule": "COc1ccc2c(c1)[C@@]13CCCCC1[C@@H](C2)NCC3", "note": "(stereo not given in full)", "inhibition": "37.9% (active)"}, {"molecule": "O=c1[nH]c(=O)n(-c2ccccc2)c(O)c1C=NC12CN3CN(CN(C3)C1)C2", "inhibition": "2.56% (inactive)"}, {"molecule": "O=C1NC(=O)N(c2ccccc2)C(=O)/C1=C/c1ccc([N+](=O)[O-])s1", "inhibition": "70.2% (active)"}, {"molecule": "O=C(NC(=S)N1C[C@H]2C[C@H](C1)c1cccc(=O)n1C2)c1ccc(F)cc1", "inhibition": "0.97% (inactive)"}, {"molecule": "CC/C(=N\\NC(=O)c1ccccc1O)c1c(O)n(Cc2ccccc2)c(=O)[nH]c1=O", "inhibition": "80.1% (active)"}, {"molecule": "CCN(CC)C(=O)[C@@H]1C=C2c3cccc4[nH]c(Br)c(c34)C[C@H]2N(C)C1", "inhibition": "2.23% (inactive)"}, {"molecule": "C[N+]1(C)CCOC(O)(c2ccc(-c3ccc(C4(O)C[N+](C)(C)CCO4)cc3)cc2)C1", "note": "(stereo not given)", "inhibition": "3.46% (inactive)"}, {"molecule": "Cc1ccccc1CCC[C@@H](CC1CCCCC1)CN(C)C(=O)Oc1ccccc1", "inhibition": "6.44% (inactive)"}, {"molecule": "COc1ccccc1OC(=O)c1ccc(C)c(S(=O)(=O)N2CCOCC2)c1", "inhibition": "-3.22% (inactive)"}, {"molecule": "CCC(C)NC1(c2ccccc2)CCCCC1", "note": "(stereo not given)", "inhibition": "2.27% (inactive)"}, {"molecule": "COc1cc(OC)cc(C(=O)NCCN2CCC3(CC2)C(=O)NCN3c2ccccc2)c1", "inhibition": "4.12% (inactive)"}, {"molecule": "COc1ccc(CN2CCN(c3ccccc3F)CC2)c(OC)c1", "inhibition": "-4.43% (inactive)"}, {"molecule": "COc1ccc2[nH]c3c(c2c1)CCN[C@H]3C", "inhibition": "3.06% (inactive)"}, {"molecule": "CN(C)C(=O)NC(O)C(Cl)(Cl)Cl", "note": "(stereo not given)", "inhibition": "-3.56% (inactive)"}, {"molecule": "O=C1CC(=O)N(Cc2ccccc2)C(=O)N1CCCCCCN1C(=O)CC(=O)N(Cc2ccccc2)C1=O", "inhibition": "68% (active)"}, {"molecule": "O=C1NC(=O)N(Cc2ccco2)C(=O)/C1=C\\c1ccc(-c2ccc(F)cc2)o1", "inhibition": "52.2% (active)"}, {"molecule": "O=C1C2(Cl)C3(Cl)C4(Cl)C(Cl)(Cl)C5(Cl)C3(Cl)C1(Cl)C5(Cl)C24Cl", "note": "(stereo not given)", "inhibition": "11.4% (inactive)"}, {"molecule": "Clc1ccc([C@@H]2CC3CCC2N3)cn1", "note": "(stereo not given in full)", "inhibition": "1.8% (inactive)"}, {"molecule": "CCC1(CC(C)c2ccccc2)C(=O)NC(=O)NC1=O", "note": "(stereo not given)", "inhibition": "1.88% (inactive)"}, {"molecule": "O=Cc1cn(Cc2ccc(F)cc2Cl)c2ccccc12", "inhibition": "-0.22% (inactive)"}, {"molecule": "CCc1nnc(NS(=O)(=O)c2ccc(N=Cc3c(O)n(-c4ccccc4)c(=O)[nH]c3=O)cc2)s1", "inhibition": "5.87% (inactive)"}, {"molecule": "CC(C)(C)c1ccc(CN2C(=O)CN=C(c3ccccc3)c3ccccc32)cc1", "inhibition": "-3.15% (inactive)"}, {"molecule": "COc1cccc(N2C(=O)NC(=O)/C(=C\\c3ccc([N+](=O)[O-])s3)C2=O)c1", "inhibition": "56% (active)"}, {"molecule": "Brc1ccc2c(c1)CNCc1cnnn1-2", "inhibition": "0.59% (inactive)"}, {"molecule": "COc1ccc2c(c1)[C@]13CCCCC1C(C2)N(C)CC3", "note": "(stereo not given in full)", "inhibition": "3.99% (inactive)"}, {"molecule": "CC1=C(C(=O)Nc2ccccc2)SCCO1", "inhibition": "5.19% (inactive)"}]}]}
